Results on 1 sequence are retold here after PMC7862700, “An all-to-all approach to the identification of sequence-specific readers for epigenetic DNA modifications on cytosine”.

Holding throughout (experiment): DAPPL (digital affinity profiling via proximity ligation, sequencing); 10 mM Tris-HCl pH 7.5, 50 mM NaCl, 1 mM DTT, 4% glycerol, room temperature, 30 min; GST-TFs on glutathione beads, 16-mer random dsDNA library, 0.1% formaldehyde crosslink after washing; high values mean tight binding
The target in one assay is T1, FEV (Homo sapiens, UniProt Q99581 1-238).
T1 sequence: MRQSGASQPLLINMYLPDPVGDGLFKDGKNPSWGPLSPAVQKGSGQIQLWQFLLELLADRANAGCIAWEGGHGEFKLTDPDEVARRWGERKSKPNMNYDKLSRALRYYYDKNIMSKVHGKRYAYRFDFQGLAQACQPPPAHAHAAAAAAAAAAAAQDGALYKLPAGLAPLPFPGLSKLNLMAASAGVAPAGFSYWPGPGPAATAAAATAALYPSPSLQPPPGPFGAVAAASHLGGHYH
The note with it: protein: recombinant; tags: N-terminal GST; dsDNA, one strand shown. Put shortly: (§1)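 Pools were built from human transcription factors expressed in yeast as GST fusions, captured on glutathione beads and DNA-barcoded, along with a tag-only sample. Incubation with 200 nmole of a 16-mer random double-stranded DNA library lasted 30 min at room temperature in Tris/NaCl/DTT/glycerol buffer, and was followed by washing, 0.1% formaldehyde crosslinking, proximity ligation, PCR amplification and Illumina NextSeq500 sequencing. Binding signal is the quotient of each hexamer's read frequency for a factor and its frequency for the tag-only sample.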

In another assay the target is ETV5 (Homo sapiens, UniProt P41161 1-510). The note with it: protein: recombinant; tags: N-terminal GST; dsDNA, one strand shown. Put shortly:
as §1

For another assay, the target named is HSF1 (Homo sapiens, UniProt Q00613 1-529). The note with it: protein: recombinant; tags: N-terminal GST; chain copies: 3; dsDNA, one strand shown. The gist of the method: as §1
Chain of HSF1 (Q00613 whole entry): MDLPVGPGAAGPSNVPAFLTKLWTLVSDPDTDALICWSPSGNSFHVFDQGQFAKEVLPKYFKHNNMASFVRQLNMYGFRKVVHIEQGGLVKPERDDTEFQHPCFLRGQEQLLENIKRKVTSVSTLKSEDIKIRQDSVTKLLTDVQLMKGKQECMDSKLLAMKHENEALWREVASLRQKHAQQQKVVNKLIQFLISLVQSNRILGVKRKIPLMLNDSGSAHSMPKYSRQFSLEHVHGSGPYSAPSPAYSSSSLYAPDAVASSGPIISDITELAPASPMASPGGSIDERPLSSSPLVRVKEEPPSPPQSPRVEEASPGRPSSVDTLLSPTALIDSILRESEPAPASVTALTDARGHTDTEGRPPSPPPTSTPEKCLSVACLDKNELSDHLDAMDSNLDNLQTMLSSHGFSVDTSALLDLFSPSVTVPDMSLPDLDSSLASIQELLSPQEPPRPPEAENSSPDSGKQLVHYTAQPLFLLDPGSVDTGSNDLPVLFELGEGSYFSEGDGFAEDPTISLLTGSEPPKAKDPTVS
For the next assay, the target named is T2, SPIC (Homo sapiens, UniProt Q8N5J4 1-248).
T2 sequence: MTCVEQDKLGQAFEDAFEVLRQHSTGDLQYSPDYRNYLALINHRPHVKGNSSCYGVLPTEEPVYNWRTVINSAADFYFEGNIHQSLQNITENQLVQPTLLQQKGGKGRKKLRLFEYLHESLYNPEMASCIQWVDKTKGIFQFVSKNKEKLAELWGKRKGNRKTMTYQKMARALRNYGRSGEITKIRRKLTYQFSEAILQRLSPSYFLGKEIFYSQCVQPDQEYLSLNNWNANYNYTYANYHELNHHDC
The note with it: protein: recombinant; tags: N-terminal GST; dsDNA, one strand shown. Put shortly: as §1

The next assay has as its target ELF4 (Homo sapiens, UniProt Q99607 1-663). The note with it: protein: recombinant; tags: N-terminal GST; dsDNA, one strand shown. The gist of the method: as §1
The next assay concerns the target T3, ELK4 (Homo sapiens, UniProt P28324-2 1-405).
T3 sequence: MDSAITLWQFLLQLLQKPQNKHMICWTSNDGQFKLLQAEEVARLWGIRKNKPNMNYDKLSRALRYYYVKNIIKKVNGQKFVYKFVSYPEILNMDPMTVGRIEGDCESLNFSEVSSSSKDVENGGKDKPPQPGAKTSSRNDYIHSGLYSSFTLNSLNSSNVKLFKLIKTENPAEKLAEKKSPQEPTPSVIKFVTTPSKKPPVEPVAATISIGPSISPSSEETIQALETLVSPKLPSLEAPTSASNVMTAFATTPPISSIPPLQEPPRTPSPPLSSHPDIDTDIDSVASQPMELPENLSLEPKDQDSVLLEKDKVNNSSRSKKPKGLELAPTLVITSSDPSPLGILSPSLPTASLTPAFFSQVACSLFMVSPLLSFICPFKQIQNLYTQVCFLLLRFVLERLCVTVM
The note with it: protein: recombinant; tags: N-terminal GST; dsDNA, one strand shown. The gist of the method: as §1

Another assay has as its target T4, ETV2 (Homo sapiens, UniProt O00321 1-342).
T4 sequence: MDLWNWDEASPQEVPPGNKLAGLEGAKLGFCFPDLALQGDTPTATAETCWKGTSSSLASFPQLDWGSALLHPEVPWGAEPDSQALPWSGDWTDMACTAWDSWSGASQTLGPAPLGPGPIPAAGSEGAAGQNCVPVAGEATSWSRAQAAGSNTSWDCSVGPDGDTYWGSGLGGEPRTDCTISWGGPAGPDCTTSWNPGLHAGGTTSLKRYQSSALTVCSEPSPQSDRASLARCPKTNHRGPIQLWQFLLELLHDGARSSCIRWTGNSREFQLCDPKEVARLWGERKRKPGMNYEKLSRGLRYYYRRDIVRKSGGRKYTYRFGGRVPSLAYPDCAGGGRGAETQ
The note with it: protein: recombinant; tags: N-terminal GST; dsDNA, one strand shown. The gist of the method:
as §1

The target in a further assay is T5, ELF3 (Homo sapiens, UniProt P78545 1-371).
T5 sequence: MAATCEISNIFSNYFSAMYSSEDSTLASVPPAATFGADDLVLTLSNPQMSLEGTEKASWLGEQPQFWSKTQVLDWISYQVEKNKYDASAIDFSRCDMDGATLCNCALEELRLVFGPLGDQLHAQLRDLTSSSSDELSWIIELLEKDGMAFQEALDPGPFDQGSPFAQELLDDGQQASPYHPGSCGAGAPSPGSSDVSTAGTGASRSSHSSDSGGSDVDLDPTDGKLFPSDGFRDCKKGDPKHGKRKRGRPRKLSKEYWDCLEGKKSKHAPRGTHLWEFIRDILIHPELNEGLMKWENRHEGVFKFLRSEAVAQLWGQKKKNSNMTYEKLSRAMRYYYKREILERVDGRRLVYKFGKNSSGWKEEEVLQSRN
The note with it: protein: recombinant; tags: N-terminal GST; dsDNA, one strand shown. The gist of the method: as §1

A further assay concerns the target CRX (Homo sapiens, UniProt O43186 1-299). The note with it: protein: recombinant; tags: N-terminal GST; dsDNA, one strand shown. Put shortly:
as §1

A further assay deals with ETV1 (Homo sapiens, UniProt P50549 1-477). The note with it: protein: recombinant; tags: N-terminal GST; dsDNA, one strand shown. The gist of the method:
as §1

The next assay has as its target T6, ERF (Homo sapiens, UniProt P50548 1-548).
T6 sequence: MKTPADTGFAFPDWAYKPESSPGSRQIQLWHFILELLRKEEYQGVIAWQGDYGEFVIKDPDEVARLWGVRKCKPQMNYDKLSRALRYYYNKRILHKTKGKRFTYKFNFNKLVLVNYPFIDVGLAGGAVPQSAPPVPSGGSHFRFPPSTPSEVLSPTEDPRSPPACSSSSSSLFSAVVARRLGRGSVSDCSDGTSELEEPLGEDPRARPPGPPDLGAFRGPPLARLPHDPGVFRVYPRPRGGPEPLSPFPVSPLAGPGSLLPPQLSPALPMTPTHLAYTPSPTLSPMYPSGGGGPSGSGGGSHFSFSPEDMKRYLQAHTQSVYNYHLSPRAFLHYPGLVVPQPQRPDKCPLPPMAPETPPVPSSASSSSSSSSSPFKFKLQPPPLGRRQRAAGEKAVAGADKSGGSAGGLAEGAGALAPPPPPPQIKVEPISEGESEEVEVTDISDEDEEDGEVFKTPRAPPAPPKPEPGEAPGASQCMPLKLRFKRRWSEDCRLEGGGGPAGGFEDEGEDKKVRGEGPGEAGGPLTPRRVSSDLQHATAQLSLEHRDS
The note with it: protein: recombinant; tags: N-terminal GST; dsDNA, one strand shown. Put shortly: as §1

The target in the next assay is T7, ETV3L (Homo sapiens, UniProt Q6ZN32 1-361).
T7 sequence: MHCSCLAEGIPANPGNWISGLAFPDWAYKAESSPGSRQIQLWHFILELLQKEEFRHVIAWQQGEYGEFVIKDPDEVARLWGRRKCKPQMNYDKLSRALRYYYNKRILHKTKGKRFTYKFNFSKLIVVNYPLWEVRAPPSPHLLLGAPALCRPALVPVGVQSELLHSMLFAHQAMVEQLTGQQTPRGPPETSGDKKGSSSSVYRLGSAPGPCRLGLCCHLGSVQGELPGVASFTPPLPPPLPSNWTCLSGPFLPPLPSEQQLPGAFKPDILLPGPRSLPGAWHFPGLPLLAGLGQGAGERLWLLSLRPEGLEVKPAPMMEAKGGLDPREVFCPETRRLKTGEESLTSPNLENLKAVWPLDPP
The note with it: protein: recombinant; tags: N-terminal GST; dsDNA, one strand shown. The gist of the method:
as §1

The next assay deals with T8, ETS2 (Homo sapiens, UniProt P15036 1-469).
T8 sequence: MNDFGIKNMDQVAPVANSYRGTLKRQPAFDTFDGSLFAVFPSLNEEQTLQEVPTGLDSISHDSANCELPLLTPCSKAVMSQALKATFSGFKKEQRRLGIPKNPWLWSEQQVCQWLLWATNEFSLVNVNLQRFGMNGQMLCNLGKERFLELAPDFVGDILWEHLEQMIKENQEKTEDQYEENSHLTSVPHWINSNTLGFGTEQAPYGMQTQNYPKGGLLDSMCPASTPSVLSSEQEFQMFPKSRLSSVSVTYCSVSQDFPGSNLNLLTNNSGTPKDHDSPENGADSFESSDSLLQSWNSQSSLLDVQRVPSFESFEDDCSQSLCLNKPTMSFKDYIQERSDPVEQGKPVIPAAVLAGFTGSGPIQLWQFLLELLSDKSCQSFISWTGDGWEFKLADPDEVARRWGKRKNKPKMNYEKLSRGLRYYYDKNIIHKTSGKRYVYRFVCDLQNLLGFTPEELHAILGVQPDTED
The note with it: protein: recombinant; tags: N-terminal GST; dsDNA, one strand shown. Put shortly: as §1

Another assay concerns the target T9, SPDEF (Homo sapiens, UniProt O95238 1-335).
T9 sequence: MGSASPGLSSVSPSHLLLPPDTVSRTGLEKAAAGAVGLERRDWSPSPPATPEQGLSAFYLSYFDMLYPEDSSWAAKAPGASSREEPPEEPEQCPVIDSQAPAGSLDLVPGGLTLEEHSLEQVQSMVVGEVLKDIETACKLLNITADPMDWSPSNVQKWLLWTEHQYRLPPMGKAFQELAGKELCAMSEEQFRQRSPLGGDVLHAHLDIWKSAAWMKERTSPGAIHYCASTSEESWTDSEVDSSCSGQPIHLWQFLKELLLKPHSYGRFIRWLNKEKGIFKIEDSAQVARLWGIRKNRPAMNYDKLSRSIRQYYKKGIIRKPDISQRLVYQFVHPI
The note with it: protein: recombinant; tags: N-terminal GST; dsDNA, one strand shown. Put shortly:
as §1

A further assay concerns the target T10, ETV7 (Homo sapiens, UniProt Q9Y603 1-341).
T10 sequence: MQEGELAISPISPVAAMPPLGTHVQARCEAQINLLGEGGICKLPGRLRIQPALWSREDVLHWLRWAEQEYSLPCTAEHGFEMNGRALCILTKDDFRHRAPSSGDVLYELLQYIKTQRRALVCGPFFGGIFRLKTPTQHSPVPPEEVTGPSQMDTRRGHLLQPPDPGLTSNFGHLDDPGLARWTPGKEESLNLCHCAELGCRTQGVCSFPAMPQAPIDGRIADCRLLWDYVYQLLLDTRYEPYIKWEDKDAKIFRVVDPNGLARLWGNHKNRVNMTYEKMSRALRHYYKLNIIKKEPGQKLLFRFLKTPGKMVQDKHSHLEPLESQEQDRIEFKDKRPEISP
The note with it: protein: recombinant; tags: N-terminal GST; dsDNA, one strand shown. Put shortly:
as §1

The target in another assay is T11, ELF5 (Homo sapiens, UniProt Q9UKW6-2 1-255).
T11 sequence: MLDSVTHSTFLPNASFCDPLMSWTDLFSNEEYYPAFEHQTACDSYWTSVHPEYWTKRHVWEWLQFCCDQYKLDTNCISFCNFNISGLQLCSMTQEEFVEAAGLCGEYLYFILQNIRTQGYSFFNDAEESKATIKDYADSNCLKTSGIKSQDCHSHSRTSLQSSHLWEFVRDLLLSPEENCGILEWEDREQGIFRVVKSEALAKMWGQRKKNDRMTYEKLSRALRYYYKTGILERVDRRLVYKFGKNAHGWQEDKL
The note with it: protein: recombinant; tags: N-terminal GST; dsDNA, one strand shown. Put shortly:
as §1

For another assay, the target named is T12, ETV3 (Homo sapiens, UniProt P41162-2 1-143).
T12 sequence: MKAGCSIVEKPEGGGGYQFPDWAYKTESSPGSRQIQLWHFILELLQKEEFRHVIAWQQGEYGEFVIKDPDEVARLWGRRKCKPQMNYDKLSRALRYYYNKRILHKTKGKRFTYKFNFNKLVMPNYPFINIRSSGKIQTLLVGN
The note with it: protein: recombinant; tags: N-terminal GST; dsDNA, one strand shown. The gist of the method: as §1

The target in another assay is ETV6 (Homo sapiens, UniProt P41212 1-452). The note with it: protein: recombinant; tags: N-terminal GST; dsDNA, one strand shown. Put shortly: as §1
Chain of ETV6 (P41212 whole entry): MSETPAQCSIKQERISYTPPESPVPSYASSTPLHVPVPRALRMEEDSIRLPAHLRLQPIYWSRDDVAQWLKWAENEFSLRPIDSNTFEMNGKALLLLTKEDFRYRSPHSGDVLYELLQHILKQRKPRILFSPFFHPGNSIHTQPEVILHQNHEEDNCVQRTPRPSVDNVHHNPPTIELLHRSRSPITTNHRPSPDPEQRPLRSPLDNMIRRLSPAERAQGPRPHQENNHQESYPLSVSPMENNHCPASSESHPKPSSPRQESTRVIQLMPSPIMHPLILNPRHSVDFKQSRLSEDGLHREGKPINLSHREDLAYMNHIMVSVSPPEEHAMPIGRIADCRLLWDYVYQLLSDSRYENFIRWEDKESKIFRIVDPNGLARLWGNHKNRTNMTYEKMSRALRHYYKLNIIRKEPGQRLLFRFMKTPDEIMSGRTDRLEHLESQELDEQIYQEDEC

Chain of ETV1 (P50549 whole entry): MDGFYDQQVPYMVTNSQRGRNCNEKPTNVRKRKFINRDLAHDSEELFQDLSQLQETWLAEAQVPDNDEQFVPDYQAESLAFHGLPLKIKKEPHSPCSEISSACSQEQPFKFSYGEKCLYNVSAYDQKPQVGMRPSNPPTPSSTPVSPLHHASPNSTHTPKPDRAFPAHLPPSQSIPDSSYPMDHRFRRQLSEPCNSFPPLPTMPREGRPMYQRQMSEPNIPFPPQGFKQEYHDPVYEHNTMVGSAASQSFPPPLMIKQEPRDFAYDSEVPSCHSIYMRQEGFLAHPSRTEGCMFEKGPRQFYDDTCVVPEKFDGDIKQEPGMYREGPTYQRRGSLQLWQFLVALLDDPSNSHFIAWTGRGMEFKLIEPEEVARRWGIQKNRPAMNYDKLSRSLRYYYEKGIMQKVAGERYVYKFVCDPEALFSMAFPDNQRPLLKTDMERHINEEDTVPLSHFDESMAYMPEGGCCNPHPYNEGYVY
Chain of ELF4 (Q99607 whole entry): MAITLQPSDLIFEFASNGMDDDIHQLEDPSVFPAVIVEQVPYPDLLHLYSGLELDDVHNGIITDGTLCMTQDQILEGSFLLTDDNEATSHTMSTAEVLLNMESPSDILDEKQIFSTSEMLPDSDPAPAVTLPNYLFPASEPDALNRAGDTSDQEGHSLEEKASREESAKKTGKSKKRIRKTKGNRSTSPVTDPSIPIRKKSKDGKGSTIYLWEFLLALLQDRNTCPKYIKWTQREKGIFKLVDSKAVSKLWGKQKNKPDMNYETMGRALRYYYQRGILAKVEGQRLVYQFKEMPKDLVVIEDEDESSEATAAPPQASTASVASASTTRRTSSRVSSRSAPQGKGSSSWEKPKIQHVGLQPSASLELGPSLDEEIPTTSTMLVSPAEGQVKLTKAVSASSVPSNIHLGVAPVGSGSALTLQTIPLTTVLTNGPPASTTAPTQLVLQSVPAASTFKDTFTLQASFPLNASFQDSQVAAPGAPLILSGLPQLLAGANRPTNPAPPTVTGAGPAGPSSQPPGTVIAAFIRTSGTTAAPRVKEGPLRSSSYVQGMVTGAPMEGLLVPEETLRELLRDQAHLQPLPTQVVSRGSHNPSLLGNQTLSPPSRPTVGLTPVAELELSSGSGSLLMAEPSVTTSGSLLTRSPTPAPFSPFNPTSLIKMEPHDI
Chain of CRX (O43186 whole entry): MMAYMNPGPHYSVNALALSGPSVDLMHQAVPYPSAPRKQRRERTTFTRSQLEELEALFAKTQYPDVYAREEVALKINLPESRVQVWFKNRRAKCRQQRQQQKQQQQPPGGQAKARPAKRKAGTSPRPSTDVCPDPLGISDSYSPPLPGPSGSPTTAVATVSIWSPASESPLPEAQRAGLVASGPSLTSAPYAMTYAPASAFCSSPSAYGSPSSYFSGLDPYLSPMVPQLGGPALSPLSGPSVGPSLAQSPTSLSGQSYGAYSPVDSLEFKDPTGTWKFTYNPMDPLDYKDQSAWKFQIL
Chain of ETV5 (P41161 whole entry): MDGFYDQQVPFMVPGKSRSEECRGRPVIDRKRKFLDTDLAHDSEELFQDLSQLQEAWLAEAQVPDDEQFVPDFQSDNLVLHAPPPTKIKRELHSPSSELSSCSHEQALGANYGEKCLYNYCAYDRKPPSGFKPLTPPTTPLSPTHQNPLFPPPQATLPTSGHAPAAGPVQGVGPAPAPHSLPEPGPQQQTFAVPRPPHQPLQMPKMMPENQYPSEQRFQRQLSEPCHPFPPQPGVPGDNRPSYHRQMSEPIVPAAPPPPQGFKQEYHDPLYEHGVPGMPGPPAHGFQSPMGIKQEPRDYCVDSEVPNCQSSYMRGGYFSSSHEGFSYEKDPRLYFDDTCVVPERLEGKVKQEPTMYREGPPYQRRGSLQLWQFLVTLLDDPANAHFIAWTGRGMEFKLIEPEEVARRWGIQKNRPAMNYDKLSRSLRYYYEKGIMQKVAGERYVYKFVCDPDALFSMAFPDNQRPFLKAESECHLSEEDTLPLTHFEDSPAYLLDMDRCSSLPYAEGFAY

CATACT: the binding signal with FEV is 1.27 fold enrichment (6-mer frequency, TF over GST control); with ETV5, 1.2 fold enrichment (6-mer frequency, TF over GST control); in the assay with HSF1, 1.2 fold enrichment (6-mer frequency, TF over GST control); with SPIC, 1.23 fold enrichment (6-mer frequency, TF over GST control); with ELF4, 1.35 fold enrichment (6-mer frequency, TF over GST control); in the assay with ELK4 it was 1.34 fold enrichment (6-mer frequency, TF over GST control). Also, the binding signal in the assay with ETV2 is 1.47 fold enrichment (6-mer frequency, TF over GST control); in the assay with ELF3, 1.34 fold enrichment (6-mer frequency, TF over GST control); with CRX it was 1.24 fold enrichment (6-mer frequency, TF over GST control); with ETV1, 1.33 fold enrichment (6-mer frequency, TF over GST control); with ERF, 1.3 fold enrichment (6-mer frequency, TF over GST control); with ETV3L, 1.33 fold enrichment (6-mer frequency, TF over GST control). Further, the binding signal with ETS2 is 1.32 fold enrichment (6-mer frequency, TF over GST control); with SPDEF it was 1.23 fold enrichment (6-mer frequency, TF over GST control); in the assay with ETV7 it was 1.28 fold enrichment (6-mer frequency, TF over GST control); with ELF5 it was 1.27 fold enrichment (6-mer frequency, TF over GST control); in the assay with ETV3, 1.36 fold enrichment (6-mer frequency, TF over GST control); in the assay with ETV6 it was 1.26 fold enrichment (6-mer frequency, TF over GST control).
